High-throughput results: PubChem, National Center for Advancing Translational Sciences (NCATS)
FMDV inh: foot and mouth disease virus antiviral activity. FMDV antiviral cell-based qHTS. Potency, µM (doses to about 57.9 µM), without a hit: top-dose activity change, negative = inhibition, actives largely listed as inhibitors. 410,000 tested, 1.2% active. AID 1159524; calls by dose curve; tested in HEK293T cells; further: read-out not given here; potency means the concentration at half of the fitted maximal effect; nearly all actives have a fitted effect of over 45% in size
VACV Venus inh: inhibitors of vaccinia virus (Venus reporter). AID 720580. 330,000 tested, 0.46% active. Vaccinia virus Venus reporter expression, fluorescence. Potency, µM (doses to about 36.5 µM), for inactives: at the highest dose activity change, negative = inhibition, actives largely listed as inhibitors; calls by dose curve; tested in A549 cells; further: potency means the concentration at half of the fitted maximal effect; nearly all actives have a fitted effect of over 30% in size
HCMV inh: blocks human cytomegalovirus replication; HFF cells, HCMV-luciferase reporter, 72 h; stronger effect = lower value; activity change, negative = inhibition, % at 57.5 µM; 410,000 tested, 4.5% active; in the data active means activity change below about -60%; inconclusive means no clear call, values can overlap the other calls; inactive means above about -39%
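HFF cells seeded 16 h at 37C, treated with compounds, infected with luciferase-reporter HCMV at MOI 1 PFU/cell; luciferase read at 72 h post infection, normalized to buffer-only and Salinomycin controls.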
VACV mCherry inh: inhibitors of vaccinia virus infection (mCherry reporter signal); Potency, µM (highest dose often 36.5 µM), for the others: at the highest dose activity change, negative = inhibition, most hits filed as inhibitors; AID 720579; 310,000 tested, 0.63% active; Vaccinia virus mCherry reporter infection, fluorescence; calls by dose curve; tested in A549 cells; further: potency means the concentration at half of the fitted maximal effect; nearly all actives have a fitted effect of over 35% in size
HCV inhibitor: blocks hepatitis C virus; Huh7.5.1 HCVcc-Cre infection, luciferase reporter, 44 h; Potency, µM (top dose mostly 41.8 µM), inactives show at the top dose activity change, negative = inhibition, hits mostly inhibitors; 340,000 tested, 3.4% active; AID 651820; further: potency means the concentration at half of the fitted maximal effect
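A cell-based infection assay in which seeded cells (1,000 per well) receive test compound after 4 h, are inoculated with HCVcc-Cre at approximately 0.5 moi, and are incubated 44 h before luminescence detection.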
Giardia FBPA inh: inhibitors of Giardia lamblia fructose-1,6-bisphosphate aldolase; A8B2U2; purified Giardia FBPA; Potency, µM (top dose mostly 59.6 µM), for the others: at the highest dose activity, negative = inhibition, actives largely listed as inhibitors; 290,000 tested, 0.71% active; further: potency means the concentration at half of the fitted maximal effect; nearly all actives have a fitted effect of over 55% in size
Target sequence (A8B2U2 whole entry, looked up): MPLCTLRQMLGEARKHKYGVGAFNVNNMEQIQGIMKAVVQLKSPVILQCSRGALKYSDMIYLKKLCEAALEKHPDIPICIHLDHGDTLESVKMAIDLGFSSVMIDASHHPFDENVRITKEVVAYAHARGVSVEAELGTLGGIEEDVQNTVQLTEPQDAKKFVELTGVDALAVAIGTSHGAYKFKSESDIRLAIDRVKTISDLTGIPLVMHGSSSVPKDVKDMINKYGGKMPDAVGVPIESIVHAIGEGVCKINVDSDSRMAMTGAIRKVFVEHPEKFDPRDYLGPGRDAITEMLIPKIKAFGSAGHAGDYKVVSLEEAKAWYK
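Giardia FBPA (40 nM reagent) was preincubated 10 min at RT with compound (up to 57.5 uM final), then substrate plus GAPDH/TPI/NAD/arsenate coupling system with diaphorase/resazurin was added; resorufin fluorescence (525/598 nm) was read after 20 min.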
The depositor's hits bear a star; [ ] = remark or other dose. In the library only some 7.5% were active in any assay of this set; here they are far more common. Unless noted, the call rests on the fitted dose curve; in most records, active means well fitted curve in the direction sought with a large enough effect; inconclusive means small, poorly fitted or top-dose-only effect, or another doubt; inactive means no such curve, though single readings can be large; an effect the other way counts as inactive or inconclusive. On the % scale 0 is the no-effect control and ±100 the full control effect.

What do the screens show for `Cc1ccc(CNC(=O)C(C)n2nc(C)n3c(cc4sccc43)c2=O)cc1` (stereo not given)?
FMDV inh: -11%; VACV Venus inh: -1%; HCMV inh: 7; VACV mCherry inh: -5%

How did CC[C@H](CC[C@@H](C)[C@H]1CC[C@H]2[C@@H]3CC=C4C[C@@H](O)CC[C@]4(C)[C@H]3CC[C@]12C)C(C)C do in these assays?
FMDV inh: -10%; VACV Venus inh: 0%; VACV mCherry inh: inactive

How did CC1CCN(S(=O)(=O)c2cc(C(=O)NCc3ccccc3)n(C)c2)CC1 do in these assays?
FMDV inh: -13%; VACV Venus inh: -14%; HCMV inh: -81*; VACV mCherry inh: -16%

Results for O=C(C1CCN(S(=O)(=O)c2cccs2)CC1)N1CCCC(C(F)(F)F)C1 (stereo not given) ?
FMDV inh: -19%; VACV Venus inh: -22%; HCMV inh: -98*; VACV mCherry inh: -14%; HCV inhibitor: 18%

What do the screens show for `CCOC(=O)[C@]12Cc3cc(C)ccc3[C@H]1N(Cc1ccccc1)C(=O)c1ccccc12`?
FMDV inh: inconclusive; VACV Venus inh: -22%; HCMV inh: -13; VACV mCherry inh: -22%; HCV inhibitor: -12%[8.37 µM]

What do the screens show for `CC(C)c1cc(-c2nc(-c3ccc(Cl)cc3)no2)n[nH]1`?
FMDV inh: -16%; VACV Venus inh: -21%; HCMV inh: -68*; VACV mCherry inh: -15%

What do the screens show for `CCn1cc(/C=C/C(=O)Nc2ccn(Cc3c(F)c(F)cc(F)c3F)n2)cn1`?
FMDV inh: -9%; VACV Venus inh: -23%; HCMV inh: -70*; VACV mCherry inh: -16%; HCV inhibitor: inconclusive; Giardia FBPA inh: 0%

How did COc1ccc(C2=NN(C3=NN=C(N)Cc4ncnn43)C(O)(C(F)(F)F)C2)cc1 (stereo not given) do in these assays?
FMDV inh: -21%; HCMV inh: -27; HCV inhibitor: 8%; Giardia FBPA inh: inconclusive

What do the screens show for `CC(O)CNc1nc2sc3c(c2c(=O)n1CCc1ccccc1)CCCCC3` (stereo not given)?
FMDV inh: 13%; VACV Venus inh: -14%; HCMV inh: -28; VACV mCherry inh: inactive; HCV inhibitor: -4%; Giardia FBPA inh: -10%

Results for C[C@](N)(Cc1ccc(O)cc1)C(=O)O ?
Giardia FBPA inh: 2%

How did Cc1ccc(Cl)cc1N1CCN(S(=O)(=O)c2ccc3c(c2)NC(=O)C(C)C(=O)N3)CC1 (stereo not given) do in these assays?
FMDV inh: inconclusive; VACV Venus inh: -24%; HCMV inh: -26; VACV mCherry inh: inconclusive; HCV inhibitor: -28%; Giardia FBPA inh: 11%

Results for Cc1ccc(NC(=O)C(C)OC(=O)Cn2cnc3ccccc3c2=O)cc1 (stereo not given) ?
FMDV inh: 2%; VACV Venus inh: -7%; HCMV inh: 0; VACV mCherry inh: -15%; HCV inhibitor: inconclusive

Results for O[C@H]1C[C@H](c2ccccc2)N(CC2CCCCC2)C[C@@H]1n1cc(-c2ccc(F)cc2)nn1 ?
FMDV inh: inconclusive; VACV Venus inh: inconclusive; HCMV inh: -101*; VACV mCherry inh: inconclusive

Results for COc1ccccc1C(=O)NCC1CCN(c2ccc(S(=O)(=O)N3CCOCC3)cc2)CC1 ?
VACV Venus inh: -21%; HCMV inh: -76*; VACV mCherry inh: -29%; HCV inhibitor: inconclusive; Giardia FBPA inh: 7%

Results for COCCNC(=O)c1ccc(-n2c(-c3ccccc3)cc3c2CCCCC3)cc1 ?
FMDV inh: 17%; VACV Venus inh: -21%; HCMV inh: -99*; VACV mCherry inh: -23%

How did COc1cc(NC(=O)C2CC(c3ccc(Cl)cc3)=NO2)cc(OC)c1OC (stereo not given) do in these assays?
FMDV inh: -23%; HCMV inh: inconclusive; HCV inhibitor: inconclusive; Giardia FBPA inh: -10%

How did COCCOC(=O)c1c(C)oc2ccc(OC(=O)c3c(OC)cccc3OC)cc12 do in these assays?
FMDV inh: inconclusive; HCMV inh: -10; HCV inhibitor: 7.9µM*; Giardia FBPA inh: -6%

Results for COc1ccc(C(=O)NCCc2nnc3n2CCN(CC2CC=CCC2)CC3)cc1 (stereo not given) ?
FMDV inh: -19%; VACV Venus inh: -8%; VACV mCherry inh: -22%
